From ChEMBL document CHEMBL3988442, “University of Dundee, Small-Polar-MMV Screening Library” (2021)
Hit rate of the full screen: of about 38,000 compounds, about 1,200 (3.2%) showed an effect of 50% or more. The median lay at about -58%. Shown is part of a subset that was picked to be rich in strong results.

Tested on: Plasmodium falciparum
Experiment: Calibr Malaria Delayed Death Assay SOP
Assay type: functional, organism-based
Parameters: scale not given: in the data most compounds retested in dose-response had high values
Details: concentration 4.99e-06 (unit not given; other assays of the set use mol/L)

Point of comparison: `C[C@@H]1CN(CCC(=O)NCc2ccccc2Cl)C[C@@]1(O)C1CC1`, “Percent Effect” value 46.32%. Against it:
- O=C(COc1ccccc1NCc1ccc(F)cc1)N1CCOCC1 — lower, -94.22%
- COCCOCC(=O)Nc1ccccc1F — lower, -49.03%
- COc1cc(CNc2cc(N3CCCC3CO)ncn2)ccn1 (configuration not stated) — lower, -84.2%
- CN1CCC/C1=N\S(=O)(=O)c1ccc(NC(=O)c2ccsc2)cc1 — lower, -6.415%
- CCn1cnnc1CNC(=O)c1cc(F)ccc1OC — lower, -155.2%
- Cl.Nc1cccnc1N1CCCCCC1 — lower, -85.39%
- O=C(O)C(F)(F)F.O=C(O)C(F)(F)F.c1coc(CN2CCCn3c(CN4CCOCC4)nnc3C2)c1 — lower, -56.94%
- CCSc1ccc(C(=O)NCCc2nnc(-c3ccco3)[nH]2)cn1 — lower, -77.1%
- CC(OCC1CC1)C(=O)NCCC(=O)Nc1ccccn1 (configuration not stated) — lower, -13.51%
- COc1ccc(OC)c(Nc2nc3c(C)nn(C)c3c(=O)n2C)c1 — lower, -88.36%
- CCOCC1CC2(CCN(C(=O)c3ccc4ccccc4n3)CC2)CO1.O=C(O)C(F)(F)F (configuration not stated) — lower, 2.806%
- COc1ccc(CN(C)Cc2cccc(C#N)c2)c(OC)c1 — lower, 25.49%
- COc1cccc(N2CCC(CNCc3cccc(C#N)c3)C2)c1 (configuration not stated) — lower, -60.34%
- COc1ccccc1C1(CNCc2cccc(C#N)c2)CCOCC1 — higher, 66.05%
- CC(C)NC(=O)CN1CCCNCC1 — lower, -82.69%
- O=C(c1cc(-c2ccn(CC3CC3)n2)n2ccccc12)N1CCOCC1 — higher, 67.86%
- O=C(O)c1cc(-c2ccn(CC3CC3)n2)n2ccccc12 — lower, -79.58%
- O=C(c1cc(-c2ccn(CC3CC3)n2)n2ccccc12)N1CCCO1 — lower, -90.15%
- Cc1nc(CNC(=O)NC2CCCN(c3ncccn3)C2)cs1 (configuration not stated) — lower, -24.32%
- CCn1nc(C)c2ccn(CC(=O)NCC3CCCO3)c(=O)c21 (configuration not stated) — lower, -59.75%
- CCC(CNC1CCN(C(C)=O)CC1)Oc1ccccc1Cl (configuration not stated) — higher, 48.49%
- CCC(CNC1CCN(C(C)=O)CC1)Oc1cccc(C)c1 (configuration not stated) — higher, 51.47%
- CCC(CNC1CCN(C(=O)N(C)C)CC1)Oc1ccccc1C (configuration not stated) — higher, 72.22%
- CCC(CNS(C)(=O)=O)Oc1ccccc1C (configuration not stated) — lower, -141.4%
- COCC(=O)N1CCC(Oc2cccc(C)c2)CC1 — lower, -129.3%
- Cc1cccc(C)c1OC1CN(C(=O)C2CCN(C(=O)N(C)C)CC2)C1 — lower, -10.34%
- CCc1ccc(C(=O)N2CCN(CC(O)CC)CC2)o1 (configuration not stated) — lower, -8.781%
- Cc1nn(C)c(C)c1C1COCCN1c1ncncc1Br (configuration not stated) — lower, -86.62%
- O=C(O)C(F)(F)F.OCCN1CCC(F)(F)C2(CCN(c3cnccn3)C2)C1 (configuration not stated) — lower, -58.35%
- CCc1nc(CC(=O)N2CCCC2c2c(C)nn(C)c2OC)cs1 (configuration not stated) — lower, -39.25%
- COc1ccc(CN2CCC3(CC2)CC(c2cccnc2)CO3)cc1.O=C(O)C(F)(F)F.O=C(O)C(F)(F)F (configuration not stated) — lower, -68.03%
- CCCN1CCC2(CC1)COc1ccccc1S(=O)(=O)N(CC1CC1)C2.O=C(O)C(F)(F)F — lower, -32.31%
- CCC(=O)N1CCC2(CC1)COc1ccccc1S(=O)(=O)N(C)C2 — lower, -32.01%
- CCN1CC2(CCN(C(=O)N(C)C)CC2)COc2ccccc2S1(=O)=O — lower, -20.19%
- CN1CC2(CCN(CC3CC3)CC2)COc2ccccc2S1(=O)=O.O=C(O)C(F)(F)F — higher, 52.41%
- O=S1(=O)c2ccccc2OCC2(CCN(CCO)CC2)CN1CC1CC1 — higher, 76.86%
- CN1CC2(CCN(C(=O)C3CCC3)CC2)COc2ccccc2S1(=O)=O — lower, -31.54%
- COCCN1CCC2(CC1)COc1ccccc1S(=O)(=O)N(C)C2 — lower, -7.731%
- CN(C)C(=O)CN1CCC2(CC1)COc1ccccc1S(=O)(=O)N(C)C2.O=C(O)C(F)(F)F — lower, -44.68%
- COCC1CN(C(=O)Cc2cccs2)Cc2nnn(CC3CC3)c21 (configuration not stated) — lower, -20.67%
- CC(OCC(F)(F)F)C(=O)N1CCOCC1 (configuration not stated) — lower, -69.84%
- CN(C)c1ccc(C(=O)N2CCCC2c2cnn(C)c2)cn1 (configuration not stated) — lower, -130.6%
- COc1cccc(CC(=O)N2CC[C@@H]3CN(C)S(=O)(=O)[C@@H]3CC2)c1 — lower, -25.41%
- CC1=C(c2ccc(C)cc2)S(=O)(=O)N=C1N1CCc2ccccc21 — lower, -28.82%
- OC1(CNc2ccc(F)cc2)CCNCC1 — lower, 9.673%
- CC(C(=O)Nc1sccc1C(N)=O)N(C)CCOc1ccccc1 (configuration not stated) — lower, 2.405%
- Nc1cc(-c2ccc(C(=O)O)cc2O)c2cc[nH]c2n1 — lower, -36.07%
- CCCNCc1ccc(-c2cc(N)nc3[nH]ccc23)cc1 — higher, 71.86%
- Nc1cc(-c2cc(O)cc(C(=O)O)c2)c2cc[nH]c2n1 — lower, -8.693%
- CCCn1nccc1C(=O)Nc1nc(C)c(C)s1 — lower, -95.22%
- CCc1ccccc1OCCN(C)C(=O)CCN1CCCO1 — lower, -98.11%
- CCc1ccccc1OCCN(C)C(=O)CCN1CCCCO1 — lower, 2.137%
- CCc1ccccc1OCCN(C)C(=O)CN1CCCC1 — higher, 75.23%
- CCn1nc(C)c2ccn(CC(=O)NC(C)C)c(=O)c21 — lower, -79.05%
- COc1ccc(NC(=O)N(CCO)Cc2ccsc2)cc1 — lower, -36.74%
- COC(=O)CN(C)Cc1cc(Br)cs1 — lower, -75.79%
- CCCN(C)CC1CCN(c2ccc(Br)c(C)n2)C1 (configuration not stated) — higher, 72.9%
- CCN(C)CC1CCN(c2ncc(Br)cn2)C1 (configuration not stated) — lower, -58.14%
- CCCN(C)CC1CCN(c2ncc(Br)cn2)C1 (configuration not stated) — lower, -74.37%
- CCC(CC)C(=O)NCCC(=O)N1CCN(c2ccccn2)CC1 — lower, -127.9%
- CC(C)C(=O)NCCC(=O)N1CCN(c2ccccn2)CC1 — lower, -182.3%
- CC(C)NCc1cccnc1N1CCN(c2ccccn2)CC1 — lower, 3.171%
- CCC(C)NC(=O)NCCC(=O)N1CCN(c2ccccn2)CC1 (configuration not stated) — lower, -19.73%
- CCCC(C)NCc1cccnc1N1CCN(c2ccccn2)CC1 (configuration not stated) — higher, 51.12%
- CC(C)CC(C)NCc1cccnc1N1CCN(c2ccccn2)CC1 (configuration not stated) — higher, 55.01%
- Cn1c(N)c2c(=O)n(C)c(-c3ccc(Cl)cc3Cl)cc2c(C#N)c1=O — lower, 5.212%
